# Data: PubChem BioAssay (NCI)
# Compounds without any hit were thinned out: in the full panel of roughly 83,000, 20% have a hit.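 Results are percent growth after 48 hours of single-concentration exposure. 100 means growth as in untreated cells, lower positive values show inhibition; negative values down to -100 show cell death.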 Values without a mark were called inactive. The source made the active and inactive calls. How the source made its calls: active means growth percent below 10; inactive means the rest.
# Assays:
# Assay in all cases: NCI-60 one-dose screen, 48 h (100 = growth as untreated, 0 = no growth, -100 = all killed)
# Conditions in all cases: 10 µM unless noted
# DU-145 prostate = test system: DU-145 prostate
# K-562 leukemia = test system: K-562 leukemia
# MALME-3M melanoma = test system: MALME-3M melanoma
# MDA-MB-231 breast = test system: MDA-MB-231 breast
# RXF 393 renal = test system: RXF 393 renal
# SF-268 CNS = test system: SF-268 CNS
# SF-295 CNS = test system: SF-295 CNS
# SF-539 CNS = test system: SF-539 CNS
# UACC-257 melanoma = test system: UACC-257 melanoma
# M14 melanoma = test system: M14 melanoma
# HCT-15 colon = test system: HCT-15 colon
# HT29 colon = test system: HT29 colon
# SNB-19 CNS = test system: SNB-19 CNS
# U251 CNS = test system: U251 CNS
# PC-3 prostate = test system: PC-3 prostate
# SK-MEL-5 melanoma = test system: SK-MEL-5 melanoma
# UACC-62 melanoma = test system: UACC-62 melanoma
# LOX IMVI melanoma = test system: LOX IMVI melanoma
# SK-MEL-28 melanoma = test system: SK-MEL-28 melanoma
# SNB-75 CNS = test system: SNB-75 CNS
SMILES,growth (DU-145 prostate),growth (K-562 leukemia),growth (MALME-3M melanoma),growth (MDA-MB-231 breast),growth (RXF 393 renal),growth (SF-268 CNS),growth (SF-295 CNS),growth (SF-539 CNS),growth (UACC-257 melanoma),growth (M14 melanoma),growth (HCT-15 colon),growth (HT29 colon),growth (SNB-19 CNS),growth (U251 CNS),growth (PC-3 prostate),growth (SK-MEL-5 melanoma),growth (UACC-62 melanoma),growth (LOX IMVI melanoma),growth (SK-MEL-28 melanoma),growth (SNB-75 CNS)
CCN(CC)CCCOc1ccc2ncnc(Nc3ccc(Oc4cccc(C(F)(F)F)c4)c(Cl)c3)c2c1,3.42% (active),-28.6% (active),-76.2% (active),-42.2% (active),-64.9% (active),35.1%,-61.7% (active),-87.5% (active),-60.5% (active),-72% (active),-33.6% (active),-44.6% (active),30.9%,-28.6% (active),8.76% (active),-100% (active),-33.8% (active),-100% (active),-89.1% (active),–
CCOc1ccc(-n2nc(C(=O)NCc3ccccc3OC)nc2-c2cc(OC)c(OC)c(OC)c2)cc1,65.2%,22.1%,87.5%,17.8%,43.5%,54.1%,34.8%,49.2%,62.7%,42.2%,29%,40.6%,45.2%,42.5%,24.6%,-1.22% (active),37%,36.3%,36.6%,–
COc1cc(Cl)c(C)cc1NC(=O)c1cc2ccccc2cc1O,26.4%,14.5%,-8.31% (active),-23.8% (active),11.7%,24%,-15.1% (active),22.1%,-1.4% (active),24.1%,9.39% (active),37.8%,23.1%,6.67% (active),2.12% (active),-35.1% (active),14.2%,2.44% (active),36.5%,–
CN1CCN(c2ccc3nc4c(nc3c2C(F)(F)F)C(=O)c2ncccc2C4=O)CC1,-85.7% (active),-6.72% (active),-99.2% (active),-5.99% (active),38.4%,1.96% (active),-61.6% (active),-52.4% (active),-82.3% (active),-89.6% (active),-47.5% (active),-55.5% (active),17.9%,0.911% (active),8.01% (active),-99.7% (active),-82.5% (active),-50.1% (active),5.49% (active),–
O=C(NNc1cnccn1)c1nc2cc(F)ccc2n2cccc12,25.7%,10.8%,11%,27.5%,9.53% (active),26%,12.9%,5.57% (active),-9.5% (active),5.33% (active),25.7%,27.9%,26.2%,14%,29.4%,-48.2% (active),-21.1% (active),-53.5% (active),21%,–
O=C(/C=C/c1ccccc1)c1ccc(Nc2nc(Nc3ccc(F)cc3)nc(Nc3ccc(Cl)cc3)n2)cc1,97.7%,70.9%,109%,81.5%,134%,88.1%,69.3%,97.2%,110%,81.2%,86.7%,83.5%,101%,78.9%,74.5%,–,100%,85.1%,–,–
COc1cccc(Nc2ncnc3cc(NC(=O)CCl)ccc23)c1,-74% (active),-9.78% (active),-85.3% (active),-69.4% (active),-90.2% (active),-57.5% (active),-19% (active),-89.1% (active),14%,-78.4% (active),-43.2% (active),-79.5% (active),-38.6% (active),-99.2% (active),-80.3% (active),-85.8% (active),-67.5% (active),-74.6% (active),-33.7% (active),–
CCN1CCN(CC(=O)Nc2nc3ccc(NCc4ccc(F)cc4)cc3s2)CC1,95.1%,58.8%,90.7%,91%,94.8%,94.3%,99%,74.1%,108%,91.4%,67.3%,77.4%,99.2%,81.9%,78.9%,90.8%,87.4%,78.6%,102%,–
CN1CCN(Cc2ccc(NC(=O)c3cncc(C#Cc4cnc5ccc(Cl)nn45)c3)cc2C(F)(F)F)CC1,4.06% (active),1.96% (active),-63.1% (active),-1.94% (active),-52.8% (active),-41.6% (active),9.72% (active),-62% (active),3.9% (active),-56.7% (active),0.05% (active),2.68% (active),6.75% (active),4.22% (active),-18.6% (active),-58.7% (active),-14.5% (active),-44.3% (active),-8.84% (active),–
c1ccc2c(c1)CCCc1nnc3nc4ccccc4n3c1-2,39.9%,31.4%,53.5%,38.5%,46.7%,44.5%,30.7%,69.5%,37.6%,28.3%,40.2%,31.4%,56.5%,38.5%,37.1%,56.5%,57.7%,33.7%,83.7%,–
Cc1c2cccnc2c(C)c2c1c1cc(CO)ccc1n2C,25.3%,9.28% (active),16.8%,19.9%,30.2%,28.8%,24.7%,23.2%,-1.38% (active),29.8%,18.7%,16%,21.1%,14%,31%,30.6%,-16.6% (active),8.95% (active),–,–
CN1CCN(Cc2ccc(NC(=O)c3cncc(C#Cc4cnc(N)c5ccc(F)cc45)c3)cc2C(F)(F)F)CC1,4.11% (active),-63.7% (active),-17.2% (active),-58.2% (active),-3.82% (active),29.6%,28.2%,-3.72% (active),47.5%,-0.651% (active),–,-56.3% (active),29.4%,-92.4% (active),18.6%,-21.8% (active),20.6%,-90.3% (active),34.3%,-3.01% (active)
COc1ccc(/C=C/c2c(C(=O)/C=C/c3ccccc3)c(C)nc3ccccc23)cc1,5.61% (active),6.28% (active),17.8%,31.3%,-23% (active),45.3%,22.1%,-39.5% (active),8.08% (active),15.3%,–,1.64% (active),16.3%,-59.9% (active),26.9%,21.2%,19.1%,-82.3% (active),18.7%,29.4%
Cc1ccc2c(=O)cc(C(=O)Nc3sc4c(c3C(=O)NCc3cccnc3)CCCC4)oc2c1C,103%,96.4%,99.9%,96.9%,116%,93.2%,102%,98.1%,104%,104%,–,109%,96.1%,104%,99.2%,99.7%,96.6%,93.1%,104%,91.7%
